Measurements as given in PubChem BioAssay (NCATS).
Values joined by “and” are separate entries in the source; they are usually repeats but may differ in a detail not shown here. Identical values can stand only once. Active and inactive are the calls of the source. The rule behind the calls is not given here.

Key:
[1] = Immunotoxin (HA22) sensitization/mitigation study. Vehicle arm (PBS) (AID 1159510)
[2] = Immunotoxin (SS1P) sensitization/mitigation study. Vehicle arm (DMEM) (AID 1159513)
Potency is the fitted concentration of half-maximal effect.

SMILES | Potency [1] | Potency [2]
Cc1cc(C=c2sc3nc4ccccc4n3c2=O)c(C)n1-c1ccccc1 | 18.7 µM (active) | 9.35 µM (active)
C[C@@H](O[C@H]1OCCN(Cc2n[nH]c(=O)[nH]2)[C@@H]1c1ccc(F)cc1)c1cc(C(F)(F)F)cc(C(F)(F)F)c1 | 14.8 µM (active) | 18.7 µM (active)
CC1(C)OC2=C(C(=O)c3ccccc3C2=O)[C@H](NCc2ccccc2)[C@H]1O | 2.64 µM (active) | 13.2 µM (active)
COc1cccc2nc(-c3cccs3)nc(NN3C(=O)C=C(C)C3=O)c12 | 0.0166 µM (active) | 5.9 µM (active)
CC1(C)SCCN(S(=O)(=O)c2ccc(OCC#CCO)cc2)[C@@H]1C(=O)NO | inactive | inactive
CCCS(=O)(=O)Nc1ccc(F)c(C(=O)c2c[nH]c3ncc(Cl)cc23)c1F | 20.9 µM (active) | 16.6 µM (active)
CN1C(=O)C(Cc2c[nH]c3ccccc23)NC1=S (configuration not stated) | inactive | inactive
Cc1ccc2c(c1)C(=O)[C@@]1(O)CCN(c3ccccc3)C1=N2 | inactive | inactive
O=C(O)[C@@H](c1ccc(OCc2ccc3ccccc3n2)cc1)C1CCCC1 | inactive | inactive
CC1=C[C@@H]2[C@@H]([C@@H](O)C[C@@]3(C)[C@H]2C[C@@H](C)[C@]3(O)C(=O)CO)[C@@]2(C)Cc3cnn(-c4ccccc4)c3C=C12 | 1.66 µM (active) | 23.5 µM (active)
CC1(O)CC(c2nc(-c3ccc4ccc(-c5ccccc5)nc4c3)c3c(N)nccn23)C1 (configuration not stated) | 29.6 µM (active) | 18.7 µM (active)
c1cc(-c2cnn3cc(-c4ccc(OCCN5CCCCC5)cc4)cnc23)ccn1 | 2.64 µM (active) | 16.6 µM (active)
Cc1ccc(C(N)=O)cc1Nc1nccc(-c2cn(C(C)C)c3cnccc23)n1 | 2.64 µM (active) | 7.43 µM (active)
C=CC(=O)Nc1cc2c(Nc3ccc(F)c(Cl)c3)ncnc2cc1C#CC(C)(C)N1CCN(C)CC1 | 0.833 µM (active) | 16.6 µM (active)
CCCCc1ccc(NS(=O)(=O)c2ccc(C)c(C(=O)N3CCN(c4cccc(C)c4C)CC3)c2)cc1 | 20.9 µM (active) | 23.5 µM (active)
NC(=O)c1ccc(-c2nc(-c3ccc4c(c3)OCCO4)c(-c3ccccn3)[nH]2)cc1 | 20.9 µM (active) | inactive
CCn1c(-c2nonc2N)nc2cnc(Oc3cccc(NC(=O)c4ccc(OCCN5CCOCC5)cc4)c3)cc21 | 18.7 µM (active) | 7.43 µM (active)
O=C(NC1CCNCC1)c1[nH]ncc1NC(=O)c1c(Cl)cccc1Cl | 37.2 nM (active) and 105 nM (active) | 29.6 nM (active) and 83.3 nM (active)
O=C1[C@H](Cc2ccc(O)cc2)N2C(=O)CCN(C(=O)NCc3ccccc3)[C@H]2CN1Cc1cccc2ccccc12 | 6.62 µM (active) | 2.35 µM (active)
COC(=O)c1ccc2c(C(=Nc3ccc(N(C)C(=O)CN4CCN(C)CC4)cc3)c3ccccc3)c(O)[nH]c2c1 | 0.209 µM (active) | 1.18 µM (active)
Cc1nc2cnc3ccc(C#Cc4cccnc4)cc3c2n1-c1ccc(C(C)(C)C#N)cc1 | 1.87 µM (active) | 0.132 µM (active)
CN(C)CCCN=c1c2ccccc2n(C)c2[nH]c(=O)n(C)c(=O)c12 | 7.43 µM (active) | 7.43 µM (active)

SMILES | Potency [1] | Potency [2]
CN1CCN(c2ccc3nc(-c4c(N)c5c(F)cccc5[nH]c4=O)[nH]c3c2)CC1 | 1.66 µM (active) | 18.7 µM (active)
O=C(Nc1cccnc1)N1CCC(Cc2cccc(Oc3ccc(C(F)(F)F)cn3)c2)CC1 | 16.6 µM (active) | 6.62 µM (active)
C1Cc2[nH]nc(-c3nn[nH]n3)c2C1 | inactive | inactive
Oc1cccc(-c2nc(N3CCOCC3)c3oc4ncccc4c3n2)c1 | 0.264 µM (active) | 0.0935 µM (active)
CCOc1cc2ncc(C#N)c(Nc3ccc(F)c(Cl)c3)c2cc1NC(=O)C=CCN(C)C | 4.69 µM (active) | 14.8 µM (active)
CS(=O)(=O)Oc1ccc2c(NC(N)=O)c(C(=O)c3ccc(Cl)cc3Cl)oc2c1 | inactive | inactive
CC1=C(CO)C(=O)O[C@@H]([C@@H](C)[C@H]2CC[C@H]3[C@@H]4C[C@H]5O[C@]56[C@@H](O)C=CC(=O)[C@]6(C)[C@@H]4CC[C@]23C)C1 | 0.0743 µM (active) | 3.72 µM (active)
COc1ccc(-c2oc3cc(OC)ccc3c2C(=O)c2ccc(C#N)cc2)cc1 | inactive | inactive
COc1ccc(OC)c(-c2nnc3ccc(-c4ccc(OC)c(O[C@@H]5CCOC5)c4)nn23)c1 | 8.33 µM (active) | 8.33 µM (active)
C1=CCOCc2cc(ccc2OCCN2CCCC2)Nc2nccc(n2)-c2cccc(c2)OCC1 | 3.72 µM (active) | 2.64 µM (active)
COc1ccc(C=Cc2cc(OC)c(OC)c(OC)c2)cc1O | inactive | 0.0019 µM (active)
Cc1ccc(C(=O)Nc2cccc(C(F)(F)F)c2)cc1-c1ccc2nc(NCCN3CCOCC3)ncc2c1 | 14.8 µM (active) | 13.2 µM (active)
COc1cccc2c1CCCC2CCCN1CCN(C2CCCCC2)CC1 (configuration not stated) | 16.6 µM (active) | 7.43 µM (active)
CC(C)(N)C(=O)N[C@H](COCc1ccccc1)C(=O)N1CCC2(CC1)CN(S(C)(=O)=O)c1ccccc12 | 18.7 µM (active) | 8.33 µM (active)
O=c1[nH]c(-c2ccc(C(F)(F)F)cc2)nc2c1CSCC2 | inactive | inactive
O=c1cc(N2CCOCC2)oc2c(-c3cccc4c3sc3ccccc34)cccc12 | 16.6 µM (active) | 29.6 µM (active)
O=c1cc(CN2CCOCC2)occ1OCCCCCSc1ccnc2cc(C(F)(F)F)ccc12 | 20.9 µM (active) | 5.9 µM (active)
CCOC(=O)[C@@H](N)CCC(=O)N[C@@H](CSCc1ccccc1)C(=O)N[C@@H](C(=O)OCC)c1ccccc1 | 23.5 µM (active) | inactive
C=C1C(=CC=C2CCCC3(C)[C@@H]([C@H](C)C=CC=CC(O)(CC)CC)CC[C@@H]23)C[C@@H](O)C[C@@H]1O (some centres not stated) | 23.5 µM (active) | 20.9 µM (active)
CC(NCc1ccc2c(c1)nc(NC(=O)c1ccc(-c3cn[nH]c3)s1)n2CC(C)(C)O)C(C)(C)C (configuration not stated) | 0.0469 µM (active) | 0.0418 µM (active)
Nc1ccc(C(=O)c2cc3c(ccc4ccccc43)[nH]2)cc1 | 0.743 µM (active) | 1.18 µM (active)
Cc1cc(Nc2nc(N[C@@H](C)c3ncc(F)cn3)ncc2Cl)n[nH]1 | inactive | inactive

SMILES | Potency [1] | Potency [2]
C=CCc1cccc(/C=N/NC(=O)CN2CCN(Cc3ccccc3)CC2)c1O | 4.69 µM (active) | 13.2 µM (active)
COCC(=O)NCC=Cc1ccc2ncnc(Nc3ccc(Oc4ccc(C)nc4)c(C)c3)c2c1 | 23.5 µM (active) | 18.7 µM (active)
Nc1nc(-c2nn(Cc3ccccc3F)c3ncccc23)nc(N)c1N1CCOCC1 | inactive | inactive
C[C@@H](Oc1cc(-c2cnn(C3CCNCC3)c2)cnc1N)c1c(Cl)ccc(F)c1Cl | 16.6 µM (active) | 18.7 µM (active)
COc1ccc2c(c1)CC[C@@H](CN(C)CC(=O)O)[C@H]2c1ccccc1 | inactive | inactive
C[C@@H](N)C1CCC(C(=O)Nc2ccncc2)CC1 (some centres not stated) | inactive | inactive
CCC=CC[C@H]1C(=O)CC[C@@H]1CC(=O)OC | inactive | inactive
CCc1cc(Nc2nccc(-c3c(-c4ccc(OC)c(C(=O)Nc5c(F)cccc5F)c4)nc4ccccn34)n2)c(OC)cc1N1CCC(N2CCN(S(C)(=O)=O)CC2)CC1 | 3.72 µM (active) | inactive
COc1ccc2c(c1)CC[C@H]1[C@@H]2CC[C@]2(C)[C@@H](NCCCCCCN3C(=O)C=CC3=O)CC[C@H]12 | 20.9 µM (active) | 20.9 µM (active)
CCN1CCN(CC(=O)Nc2ccc(-c3cccc4c(=O)cc(N5CCOCC5)oc34)c3sc4ccccc4c23)CC1 | 0.935 µM (active) | 1.66 µM (active)
C[C@H](NC(=O)Cc1cc(F)cc(F)c1)C(=O)N[C@@H]1C(=O)N(C)c2ccccc2-c2ccccc21 | inactive | inactive
OCCC#Cc1nc(-c2ccc(F)cc2)c(-c2ccncc2)n1CCCc1ccccc1 | 23.5 µM (active) | 18.7 µM (active)
COc1cc2ncnc(-n3nc(-c4ccccn4)nc3N)c2cc1OC | 3.72 µM (active) | 4.18 µM (active)
Cc1cc(Nc2cc(N3CCN(C)CC3)nc(C=Cc3ccccc3)n2)n[nH]1 | 1.32 µM (active) | 0.833 µM (active)
COc1cc(OC2CCN(C)CC2)ccc1Nc1ncc2c(n1)n(C1CCCC1)c(=O)n2C | 10.5 µM (active) | 16.6 µM (active)
Cc1cnc(Nc2ccc(F)cc2Cl)nc1-c1c[nH]c(C(=O)N[C@H](CO)c2cccc(Cl)c2)c1 | 23.5 µM (active) | 20.9 µM (active)
O=C1C(Cl)=C(NCCN2CCOCC2)C(=O)c2ncccc21 | 2.35 µM (active) | 14.8 µM (active)
COc1cc2nc(N3CCCN(C)CC3)nc(NC3CCN(Cc4ccccc4)CC3)c2cc1OC | 2.09 µM (active) | 13.2 µM (active)
CCC(=O)N1CCN(c2ccc(-n3c(=O)ccc4cnc5ccc(-c6cnc7ccccc7c6)cc5c43)cc2C(F)(F)F)CC1 | 4.18 µM (active) | 0.0209 µM (active)
NC(=O)Nc1cc(-c2ccc(CN3CCOCC3)c(F)c2)sc1C(=O)N[C@H]1CCCNC1 | 0.0418 µM (active) | 0.209 µM (active)
CCc1cc(-c2n[nH]c(C)c2-c2ccc3c(c2)OCCO3)c(O)cc1O | 16.6 µM (active) | 2.64 µM (active)
Nc1cc(C(F)(F)F)c(-c2cc(N3CCOCC3)nc(N3CCOCC3)n2)cn1 | 1.05 µM (active) | 0.935 µM (active)
